Screening data (PubChem BioAssay)
KinaseGlo FLuc – counter-screen: inhibitors of Kinase-Glo firefly luciferase; Potency, µM (highest dose often 38.3 µM), for the others: at the top dose activity change, negative = inhibition, most hits filed as inhibitors; Kinase-Glo luciferase, ATP luminescence, 8 min; Q27757; AID 1379; hit rate 0.28% among 200,000; also: % is scaled to controls: 0 for no effect and ±100 for the full control effect; nearly all actives have a fitted effect of over 60% in size
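Compound is pinned into ATP-containing buffer (10 uM ATP, imidazole pH 7.2, 7 mM MgCl2). Kinase-Glo luciferase reagent is then added. Light output is recorded following an 8-min room-temperature incubation.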
SMN2 splice up – increases expression of the SMN2 splice variant; HEK293 SMN2-luciferase splicing reporter, luminescence, 30-36 h; Potency, µM (titrated, usually from 46.1 µM), inactives show top-dose activity change, positive = activation, hits mostly activators; hit rate 2.8% among 210,000; AID 1458; also: % of control where 0% means no effect; nearly all actives have a fitted effect of over 55% in size
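qHTS luciferase splicing reporter: luminescence rises when SMN2 exon 7 is included in transfected HEK293 cells. Compound exposure lasted 30-36 h at 37C, with 4.5 mM final sodium butyrate as control, followed by a ONE-Glo read.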
NPC1 prom act – activators of NPC1 promoter | Huh7 NPC1 promoter luciferase reporter, 24 h | Potency, µM (top dose mostly 9.22 µM), inactives show at the highest dose activation, hits mostly activators | hit rate 2.4% among 320,000 | AID 485313; also: % of control where 0% means no effect; nearly all actives have a fitted effect of over 60% in size
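Luminescence read-out of NPC1 promoter-driven luciferase in stably transfected Huh7 cells; compounds delivered in DMSO and left 24 h at 37C, 5% CO2, qHTS titration format.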
Rab9 promoter act – activates the Rab9 promoter; Huh7 Rab9 promoter-luciferase reporter, luminescence, 24 h; Potency, µM (titrated, usually from 9.22 µM), for the others: at the highest dose activation, negative = inhibition, hits mostly activators; hit rate 2.8% among 320,000; also: % of control where 0% means no effect; nearly all actives have a fitted effect of over 60% in size
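Cells were plated at 1500 per well in reduced-serum medium with 10% FBS and left 2 h. Compound in DMSO was then added for 24 h at 37 °C. Reporter signal was read by luminescence after 10 min with luciferase detection reagent.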
FLuc counter – firefly luciferase modulation, counter-screen for miR-21 project; P08659; purified FLuc, Km substrates, luminescence inhibition; Potency, µM (doses to about 57.5 µM), for inactives: at the highest dose activity change, negative = inhibition, most hits filed as inhibitors; hit rate 6.9% among 360,000;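 also: plate controls were vehicle for no effect and reference inhibitor for full effect; nearly all actives have a fitted effect of over 55% in size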
Target sequence (P08659 whole entry, looked up): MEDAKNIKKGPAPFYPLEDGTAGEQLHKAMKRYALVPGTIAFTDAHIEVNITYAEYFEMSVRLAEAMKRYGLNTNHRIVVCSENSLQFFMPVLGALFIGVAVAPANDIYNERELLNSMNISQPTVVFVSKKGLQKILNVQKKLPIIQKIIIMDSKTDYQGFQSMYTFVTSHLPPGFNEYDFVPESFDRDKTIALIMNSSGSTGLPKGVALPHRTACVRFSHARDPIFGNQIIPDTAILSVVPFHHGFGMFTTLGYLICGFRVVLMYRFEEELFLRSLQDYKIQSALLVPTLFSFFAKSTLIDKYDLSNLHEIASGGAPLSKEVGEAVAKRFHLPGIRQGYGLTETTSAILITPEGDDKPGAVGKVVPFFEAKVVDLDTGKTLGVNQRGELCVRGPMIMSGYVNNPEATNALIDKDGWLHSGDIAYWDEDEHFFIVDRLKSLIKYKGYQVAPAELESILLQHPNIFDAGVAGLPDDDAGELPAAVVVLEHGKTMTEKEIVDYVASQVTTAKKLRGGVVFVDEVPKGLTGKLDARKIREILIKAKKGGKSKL
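Purified P. pyralis luciferase, 10 nM final, with Km-level 10 uM D-luciferin and 10 uM ATP in 50 mM Tris acetate pH 7.5, 10 mM Mg acetate, 0.01% Tween-20, 0.05% BSA; 6-point qHTS titration about 60 µM downward; luminescence read.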
ELG1 genotox – induces genotoxicity in HEK293T cells with luciferase-tagged ELG1 | HEK293T ELG1-luciferase reporter, luminescence, 16 h | Potency, µM (series often up to 46 µM), for inactives: top-dose activity change, positive = activation, hits mostly activators | hit rate 1.3% among 330,000 | AID 504466; also: % of control where 0% means no effect; nearly all actives have a fitted effect of over 60% in size
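DMSO vehicle served as control against compound-treated ELG1-luciferase HEK293T cells; exposure lasted 16 hr at 37 °C and 5% CO2, followed by ONE-Glo luminescence detection after 30 min.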
* marks the source's active call; other numbers are inactive results; ? = inconclusive; / = no result shown; [ ] = remark or other dose. Sampled rows, rich in hits. Any-hit rate of the full collection: about 7.5%. Calls follow the shape of the dose curve; as a rule, active = well fitted curve in the direction sought with a large enough effect; inconclusive = small, poorly fitted or top-dose-only effect, or another doubt; inactive = no such curve, though single readings can be large; an effect the other way counts as inactive or inconclusive. Potency is read from the fitted curve at half-maximal effect.

SMILES	KinaseGlo FLuc	SMN2 splice up	NPC1 prom act	Rab9 promoter act	FLuc counter	ELG1 genotox
CCn1c(C(=O)N2CCC(C(=O)N3CCN(c4cc(C)ccc4C)CC3)CC2)cc2sccc21	/	-42%	/	/	-20%	/
CCC(NC(=O)c1cc(COc2ccc(Cl)cc2OC)on1)c1ccncc1 (stereo not given)	/	/	3.5µM*	4µM*	4.8µM*	?
Cc1ccc(C)c(NC(=S)N/N=C2/CCCCc3ccccc32)c1	-2%	-38%	0%	-3%	2%	-9%
O=C(CCCCCNC(=O)N1CCn2c1nc1ccccc12)NCc1ccc(Cl)cc1	/	/	-1%	0%	24µM*	-3%
CC(C)(C)c1ccc(-c2nnc3sc(-c4ccccn4)nn23)cc1	0%	-14%	28%	?	9.5µM*	?
O=C(NCCSCc1c(F)cccc1Cl)Nc1ccccc1	/	/	18%	9%	17µM*	4%
Cc1c(OCC(=O)Nc2cccnc2)ccc2c3c(c(=O)oc12)CCC3	/	/	30%	28%	19µM*	13%
CCC(=O)Nc1cccc(-c2ccc(N3CCN(C)CC3)nn2)c1	/	/	2.5µM*	?	6.7µM*	?
COc1ccc(/C(N)=N/OC(=O)c2cccc([N+](=O)[O-])c2)cc1OC	20%	-13%	1%	-1%	?	?
O=C(OCC1CO1)C1CCCCC1C(=O)OCC1CO1 (stereo not given)	/	-5%	/	/	/	/
COc1ccc(C(=O)NNC(=O)COC(=O)c2sccc2C)cc1	/	/	-2%	1%	/	-3%
Brc1cc(Br)c2nc(-c3cccs3)ccc2c1	-6%	11µM*	1%	?	9.5µM*	11µM*
O=C(c1ccc(F)cc1F)N1CCCN(c2nc(-c3ccccc3)ns2)CC1	/	/	0%	0%	3%	-4%
O=C1NC(=O)/C(=C\c2ccc(OCc3ccccc3)cc2)S1	/	/	4%	16%	19µM*	11%
O=c1c2c3c(sc2nc(NCCO)n1CCc1ccccc1)CCCCC3	-2%	-3%	-17%	-6%	?	0%
CN(Cc1ccccc1)c1ncnc2c1cnn2-c1ccccc1	-3%	5.6µM*	2.5µM*	2.8µM*	6µM*	18µM*
O=C(CN1C(=O)/C(=C\c2cccc(Br)c2)Oc2ccccc21)NCCCN1CCOCC1	/	/	-1%	-6%	6.7µM*	0%[9.26 µM]
O=C1C(Cl)=C(NCC2CCCO2)C(=O)N1CCc1ccccc1 (stereo not given)	0%	13µM*	?	?	15µM*	?
O=C(Cn1ncc(N2CCCC2)c(Cl)c1=O)c1ccc(Cl)cc1	4%	13µM*	2.5µM*	1.4µM*	21µM*	?
CCOc1ccc(/C=C\C(C)=N\O)cc1	-28%	16µM*	2µM*	2.2µM*	8.5µM*	10µM*
COc1ccc(N2CCN(S(=O)(=O)CCNC(=O)c3ccc(C(F)(F)F)cc3)CC2)cc1	/	/	/	/	-3%	/
O=C(Nc1ccccc1F)c1ccc(C(=O)c2ccccc2)cc1	/	/	2.8µM*	3.5µM*	11µM*	?
CC(C)c1ccc(OC(=O)c2cc(-c3ccc4c(c3)OCCO4)on2)cc1	/	/	/	/	-19%	/
N/C(=N\c1nc2ccccc2o1)NC(=O)c1ccccc1Br	/	/	?	?	12µM*	6%
Nc1nnc(CSCc2cccc(Br)c2)s1	5%	-1%	0%	-3%	?	4%
SMILES	KinaseGlo FLuc	SMN2 splice up	NPC1 prom act	Rab9 promoter act	FLuc counter	ELG1 genotox
c1ccc(-c2n[nH]c(-c3ccccc3)c2-c2nc3ccccc3[nH]2)cc1	-1%	-17%	-7%	-6%	-2%	-4%
O=C(C1CC(c2ccc(F)cc2)=NO1)N1CCCCC1 (stereo not given)	-3%	28µM*	3.2µM*	?	15µM*	?
O=C(CCNS(=O)(=O)c1ccc2c(c1)CCCC(=O)N2)Nc1cccc(Cl)c1	/	/	/	/	-2%	/
FC(F)(F)c1cccc(Cl)c1	/	-2%	/	/	/	/
CCOc1ccc(N=C2NC(=O)S/C2=C\c2ccc(Cl)cc2)cc1	-2%	9%	0%	-3%	2%	0%
COc1cccc(C(=O)NC(=S)Nc2ccc(N(C)C)cc2)c1	0%	11µM*	?	3.5µM*	12µM*	?
O=C1NN(c2ccccc2)C(=O)/C1=C/c1ccc(Sc2cccc3ccccc23)o1	-2%	/	1%	-2%	-2%	3%
CCOC(=O)c1ccc(-c2ccc(/C=N/NC(=O)Cc3nnc(N)s3)o2)cc1	/	/	2.5µM*	3.2µM*	?	14%
O=C(Nc1cccc(-c2nc3ccccc3[nH]2)c1)c1ccccn1	/	/	14%	16%	13µM*	-19%
COCCn1c(=NC(=O)c2ccc(S(=O)(=O)N3CCc4ccccc4C3)cc2)sc2cc(OC)ccc21	3%	-20%	-3%	-6%	1%	-4%
COc1ccc(CNC(=O)c2cc3ccccc3oc2=O)cc1	/	/	-5%	-1%	?	0%
CCOc1ccc(OCCSc2nc3ccccc3[nH]2)cc1	4%	-111%	2%	2%	?	8%
COc1ccc(-c2csc(Nc3ccc(S(N)(=O)=O)cc3)n2)cc1OC	/	/	-12%	-2%	-17%	-14%
Cc1ccc(C)c(N2CCN(c3nc4ccccc4c4nc(CCn5nc(C)cc5C)nn34)CC2)c1	/	-3%	/	/	-1%	/
COc1ccccc1NC(=O)C1=C(C)Nc2nc(-c3ccco3)nn2C1c1cccc(C)c1 (stereo not given)	/	-6%	/	/	-7%	/
O=C1C(Cl)=C(N2CCCCC2)C(=O)N1Cc1ccccc1	-7%	-25%	-6%	-3%	-2%	-1%
Cc1cc(=O)oc2cc(OCC(=O)Nc3nccs3)ccc12	/	/	2µM*	4µM*	5.4µM*	10µM*
CC(=O)c1cccc(NC(=O)NC2CCCCCCC2)c1	/	/	25%	24%	17µM*	2%
CCCCOc1ccc(-c2nnc(-c3ccncc3)o2)cc1	/	/	?	4µM*	12µM*	?
Cc1cc(C)n2nc(SCc3nnc(SCc4ccccc4C)s3)nc2n1	0%	-23%	0%	-2%	?	-6%
O=C(O)c1ccc(NNC(=S)Nc2cc(C(F)(F)F)ccc2Cl)cc1	/	/	13%	9%	24µM*	18µM*
Cc1cc(C)c2c(c1)/C(=c1/sc3n(c1=O)CN(c1ccccc1)CN=3)C(=O)N2	/	/	-5%	-1%	2%	15%
Cc1cccc(C)c1OCC(=O)Nc1cccc(-c2nnc(-c3ccccc3)o2)c1	/	/	3%	6%	?	-7%
